Records with an inconclusive call do not appear. Activity calls are given as the source filed them. Unless noted, calls follow the shape of the dose curve; as a rule, active = well fitted curve in the direction sought with a large enough effect; inconclusive = small, poorly fitted or top-dose-only effect, or another doubt; inactive = no such curve, though single readings can be large; an effect the other way counts as inactive or inconclusive.

The text below walks through data of PubChem BioAssay (NCATS).

Assay [1] in a line: qHTS for Inhibitors of the Functional Ribonucleoprotein Complex (vRNP) of Lymphocytic Choriomeningitis Arenaviruses (LCMV): Viability assay - alamar blue signal for LCMV Primary Screen (AID 1347085; calls by dose curve; tested in HEK293 reporter line; also: nearly all actives have a fitted effect of over 80% in size). To be noted: alamar blue viability counter-screen, LCMV vRNP screen cells; series mostly up to 57.5 µM. (In qHTS, concentration-response curves come from the screen itself.)
Assay [2] deals with Nucleoprotein (Lymphocytic choriomeningitis virus (strain Armstrong)) (UniProt P09992). In words: qHTS for Inhibitors of the Functional Ribonucleoprotein Complex (vRNP) of Lymphocytic Choriomeningitis Arenaviruses (LCMV): LCMV Primary Screen - GLuc reporter signal (AID 1347086; calls by dose curve; also: nearly all actives have a fitted effect of over 70% in size). Particulars: LCMV minigenome vRNP cell assay, Gaussia luciferase reporter; series mostly up to 57.5 µM.

Assay [3] is described as follows: qHTS of pediatric cancer cell lines to identify multiple opportunities for drug repurposing: Primary screen for TC32 cells (AID 1347089). Also: nearly all actives have a fitted effect of over 60% in size. Particulars: TC32 Ewing sarcoma viability, CellTiter-Glo luminescence, 48 h; series mostly up to 45.8 µM. The method in brief: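 Luminescent CellTiter-Glo read-out of metabolically active TC32 cells after 48 h compound exposure. Primary: MIPE 11-point, 0.78 nM–46 µM; NPC 8-point, 0.59 nM–46 µM. Confirmatory: 11-point dilutions.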

Assay [4] is described as follows: qHTS of pediatric cancer cell lines to identify multiple opportunities for drug repurposing: Primary screen for DAOY cells (AID 1347090). Also: nearly all actives have a fitted effect of over 55% in size. Particulars: DAOY medulloblastoma viability, CellTiter-Glo luminescence, 48 h; series mostly up to 46 µM. The method in brief:
(§1)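 Eight- or eleven-point concentration series, 48 h treatment at 37 degrees C in growth media; readout CellTiter-Glo luminescence. Potency and efficacy were taken from the concentration-response curves.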

Assay [5] in a line: qHTS of pediatric cancer cell lines to identify multiple opportunities for drug repurposing: Primary screen for SJ-GBM2 cells (AID 1347091). Particulars: SJ-GBM2 viability, CellTiter-Glo luminescence, 48 h; series mostly up to 46 µM. The method in brief: as §1
Assay [6] is described as follows: qHTS of pediatric cancer cell lines to identify multiple opportunities for drug repurposing: Primary screen for SK-N-MC cells (AID 1347093). To be noted: SK-N-MC viability, CellTiter-Glo luminescence, 48 h; series mostly up to 46 µM. The method in brief: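 Metabolically active cells were quantified by ATP-dependent luminescence (CellTiter-Glo, 15 min at room temperature) following 48 h treatment. Cells had been plated at 500-1,000 per well and settled for 5 h beforehand.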

Assay [7] can be described thus: qHTS of pediatric cancer cell lines to identify multiple opportunities for drug repurposing: Primary screen for BT-37 cells (AID 1347094). To be noted: BT-37 viability, CellTiter-Glo luminescence, 48 h; series mostly up to 57.3 µM. The method in brief: (§2)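 Primary screen of approved and investigational compounds on cells in growth media at 37 degrees C, 5% CO2. MIPE set at 11-point and NPC set at 8-point dilutions; viability scored by ATP-based luminescence at 48 hours.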

Assay [8] in a line: qHTS of pediatric cancer cell lines to identify multiple opportunities for drug repurposing: Primary screen for NB-EBc1 cells (AID 1347095). To be noted: NB-EBc1 neuroblastoma viability, CellTiter-Glo luminescence, 48 h; series mostly up to 46 µM. The method in brief: as §2
Assay [9] is described as follows: qHTS of pediatric cancer cell lines to identify multiple opportunities for drug repurposing: Primary screen for U-2 OS cells (AID 1347096). Also: nearly all actives have a fitted effect of over 50% in size. To be noted: U-2 OS viability, CellTiter-Glo luminescence, 48 h; series mostly up to 46 µM. The method in brief:
(§3)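 Cells (500-1,000/well) in growth media were settled 5 h at 37 degrees C, then given compounds for 48 h. Viability was read as CellTiter-Glo luminescence. Primary runs used MIPE at 11 points (0.78 nM-46 µM) and NPC at 8 points (0.59 nM-46 µM); follow-ups used 11 points.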

The nature of assay [10]: qHTS of pediatric cancer cell lines to identify multiple opportunities for drug repurposing: Primary screen for Saos-2 cells (AID 1347097). Also: nearly all actives have a fitted effect of over 40% in size. Particulars: Saos-2 viability, CellTiter-Glo ATP luminescence, 48 h; series mostly up to 46 µM. The method in brief: as §2
Assay [11] is described as follows: qHTS of pediatric cancer cell lines to identify multiple opportunities for drug repurposing: Primary screen for SK-N-SH cells (AID 1347098). Also: nearly all actives have a fitted effect of over 65% in size. To be noted: SK-N-SH viability, CellTiter-Glo luminescence, 48 h; series mostly up to 57 µM. The method in brief:
(§4)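 Cells (500-1,000/well) rested 5 h, then received compounds for 48 h; metabolically active cells were measured by CellTiter-Glo luminescence. Final concentrations spanned up to 46 µM (MIPE, 11-point) or 0.59 nM-46 µM (NPC, 8-point) in primary screens, 11-point in follow-ups.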

Assay [12] is described as follows: qHTS of pediatric cancer cell lines to identify multiple opportunities for drug repurposing: Primary screen for NB1643 cells (AID 1347099). Also: nearly all actives have a fitted effect of over 50% in size. To be noted: NB1643 neuroblastoma viability, CellTiter-Glo luminescence, 48 h; series mostly up to 46 µM. The method in brief: as §2
Assay [13] in a line: qHTS of pediatric cancer cell lines to identify multiple opportunities for drug repurposing: Primary screen for Rh18 cells (AID 1347102). Also: nearly all actives have a fitted effect of over 65% in size. To be noted: Rh18 rhabdomyosarcoma viability, CellTiter-Glo luminescence, 48 h; series mostly up to 46 µM. The method in brief:
as §3

The nature of assay [14]: qHTS of pediatric cancer cell lines to identify multiple opportunities for drug repurposing: Primary screen for RD cells (AID 1347104). Also: nearly all actives have a fitted effect of over 55% in size. To be noted: RD rhabdomyosarcoma viability, CellTiter-Glo luminescence, 48 h; series mostly up to 46 µM. The method in brief:
as §2

Assay [15] is described as follows: qHTS of pediatric cancer cell lines to identify multiple opportunities for drug repurposing: Primary screen for MG 63 (6-TG R) cells (AID 1347105). Also: nearly all actives have a fitted effect of over 50% in size. To be noted: MG 63 (6-TG R) viability, CellTiter-Glo, 48 h; series mostly up to 46 µM. The method in brief: as §2
Assay [16] can be described thus: qHTS of pediatric cancer cell lines to identify multiple opportunities for drug repurposing: Primary screen for control Hh wild type fibroblast cells (AID 1347106). Also: nearly all actives have a fitted effect of over 55% in size. To be noted: Hh wild-type fibroblast viability, CellTiter-Glo luminescence, 48 h; series mostly up to 46 µM. The method in brief: as §3
Assay [17] is described as follows: qHTS of pediatric cancer cell lines to identify multiple opportunities for drug repurposing: Primary screen for LAN-5 cells (AID 1347100). Particulars: LAN-5 neuroblastoma viability, CellTiter-Glo luminescence, 48 h; series mostly up to 46 µM. The method in brief: as §3
Assay [18] can be described thus: qHTS of pediatric cancer cell lines to identify multiple opportunities for drug repurposing: Primary screen for BT-12 cells (AID 1347101). Also: nearly all actives have a fitted effect of over 25% in size. Particulars: BT-12 viability, CellTiter-Glo luminescence, 48 h; series mostly up to 57.3 µM. The method in brief:
as §4

Assay [19] can be described thus: qHTS of pediatric cancer cell lines to identify multiple opportunities for drug repurposing: Primary screen for OHS-50 cells (AID 1347103). Also: nearly all actives have a fitted effect of over 40% in size. To be noted: OHS-50 osteosarcoma viability, CellTiter-Glo luminescence, 48 h; series mostly up to 57.3 µM. The method in brief: as §4
Potency is read from the fitted curve at half-maximal effect.

Sequence of Nucleoprotein (Lymphocytic choriomeningitis virus (strain Armstrong)) (P09992 whole entry, looked up): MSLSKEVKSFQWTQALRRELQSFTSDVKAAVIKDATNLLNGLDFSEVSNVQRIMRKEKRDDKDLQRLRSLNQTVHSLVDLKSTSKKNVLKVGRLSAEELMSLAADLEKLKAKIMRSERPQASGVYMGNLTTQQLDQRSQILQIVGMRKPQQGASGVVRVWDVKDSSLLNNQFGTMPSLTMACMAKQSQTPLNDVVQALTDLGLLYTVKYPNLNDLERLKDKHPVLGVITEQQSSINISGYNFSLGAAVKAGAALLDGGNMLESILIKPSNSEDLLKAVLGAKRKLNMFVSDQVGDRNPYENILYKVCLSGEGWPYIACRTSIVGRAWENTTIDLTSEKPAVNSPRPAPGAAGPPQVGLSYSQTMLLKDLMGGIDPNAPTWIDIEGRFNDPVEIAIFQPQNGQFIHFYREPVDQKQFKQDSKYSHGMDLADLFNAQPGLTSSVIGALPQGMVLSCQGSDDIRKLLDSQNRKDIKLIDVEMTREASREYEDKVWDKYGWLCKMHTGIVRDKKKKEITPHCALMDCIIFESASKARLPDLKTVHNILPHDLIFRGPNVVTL

On to `Oc1ccc2c3c1O[C@H]1[C@@H](O)C=C[C@H]4[C@@H](C2)NCC[C@@]341`, for which the Potency entry in assay [1], in [2], in assay [3], in assay [4], in assay [5] and in assay [6] was “inactive” each time. Besides, the Potency entry in [7], in assay [8], in assay [9], in assay [10], in assay [11] and in assay [12] was “inactive” throughout. Also, the Potency result in assay [13], in assay [14], in [15] and in assay [16] was “inactive” throughout.
In the case of `CC(C)N(CCNC(=O)CN1CCCC1=O)C(C)C`, the Potency result in [1], in assay [2], in assay [3], in [4], in assay [5] and in assay [6] was “inactive” in each case. Besides, the Potency result in assay [7], in [8], in [9], in assay [10], in assay [11] and in assay [12] was “inactive” in each case. Moreover, the Potency result in assay [17], in assay [18], in [13], in [19], in [14] and in assay [15] was “inactive” each time. For the same compound, in [16], the Potency entry was “inactive”.
Consider `O=c1[nH]c2ccc(Cl)cc2c(N[C@@H]2CN3CCC2CC3)c1-c1nc2ccccc2[nH]1`, for which the Potency is 0.217 µM (active) in assay [1]; 0.863 µM (active) in assay [2]; 0.93 µM (active) in assay [3]; 0.743 µM (active) in [4]; 0.0469 µM (active) in assay [5]; 0.0332 µM (active) in assay [6]. For the same compound, the Potency is 5.44 µM (active) in assay [7]; 0.0418 µM (active) in assay [8]; 0.187 µM (active) in [9]; 0.418 µM (active) in assay [10]; 9.61 µM (active) in assay [11]; 0.526 µM (active) in assay [12]. The Potency in assay [17] was 0.148 µM (active); in [18], 15.3 µM (active); in assay [14], 5.9 µM (active); in [15], 0.235 µM (active); in [16], 16.6 µM (active).
Turning to `CO[C@H]1CCC(O[C@H]2C[C@H]([C@]3(C)CC[C@]4(C[C@H](O)[C@@H](C)[C@@H]([C@@H](C)C=C(C)C(=O)[C@H](C)C[C@H](C)C(=O)O)O4)O3)O[C@]3(O[C@@H]([C@H]4O[C@@](O)(CO)[C@H](C)C[C@H]4C)C[C@H]3C)[C@H]2C)O[C@H]1C` (some centres undefined), the Potency result in assay [1] and in assay [2] was “inactive” in each case. The Potency was 18.6 µM (active) in assay [3]; 4.69 µM (active) in assay [4]; 2.09 µM (active) in assay [5]; 0.187 µM (active) in assay [6]; 0.344 µM (active) in assay [7]; 2.64 µM (active) in assay [10]. The Potency was 30.4 µM (active) in assay [11]; 1.05 µM (active) in assay [12]; 0.372 µM (active) in assay [17]; 0.273 µM (active) in assay [18]; 2.96 µM (active) in [13]; 0.217 µM (active) in assay [19]. The Potency in [14] is 1.87 µM (active); in [15], 7.43 µM (active).
In the case of `C[C@]12COC(=O)C[C@@H]1CC[C@@H]1[C@H]2CC[C@@]2(C)[C@H]1CC[C@]2(C)O`, the Potency result in assay [1], in assay [2], in assay [3], in assay [4], in assay [5] and in assay [6] was “inactive” in each case. Further, the Potency entry in [7], in assay [8], in assay [9], in [10], in assay [11] and in assay [12] was “inactive” in each case. Moreover, the Potency result in assay [17], in assay [18], in [13], in assay [14], in assay [15] and in [16] was “inactive” each time.
Turning to `O=C(O)COc1nc(Cl)c(Cl)cc1Cl`, the Potency entry in assay [1], in assay [2], in [3], in assay [4], in [5] and in assay [7] was “inactive” each time. For the same compound, the Potency entry in assay [8], in assay [9], in assay [11], in assay [12], in assay [17] and in assay [13] was “inactive” each time. The Potency result in assay [19], in assay [14], in assay [15] and in assay [16] was “inactive” in each case. Also, the Potency in [6] and in assay [10] was 0.001 µM (active) in each case.
